In PubChem BioAssay AID463173 (ICCB-Longwood Screening Facility, Harvard Medical School, 2010):
Hit rate of the full screen: of about 52,000 compounds, about 4,300 (8.3%) were called active. No stated cut-off is given here; in the data, active means survival mostly below about 52% (no sharp cut-off); inactive means mostly above about 56%. The entries come from a sample that favours actives as a whole.

System: DeltatarO mutant
Assay: S. aureus survival, RN4220 and DeltatarO strains – OD600, teichoic acid synthesis inhibitors, primary screen (AID 463173)
Settings: S. aureus RN4220 wild type/DeltatarO growth, OD600, 18 h, hits give low values, screened at 18.75 µg/mL (by protocol)

| Compound | survival |
| --- | --- |
| O=C(O)c1ccc(NCc2nc3ccccc3n2CCOc2ccccc2Cl)cc1 | 59% (inactive) |
| CCN1CCN(C(=O)c2ccc3c(c2)N(Cc2ccccc2)C(=O)c2ccccc2S3=O)CC1 (centres undefined) | 104% (inactive) |
| CCCC(=O)n1nc(-c2cccnc2)nc1NCc1ccccc1 | 81% (inactive) |
| COc1ccc(CCNC(=O)C(=O)NCC(c2cccs2)S(=O)(=O)c2ccc(C)cc2)cc1 (centres undefined) | 69% (inactive) |
| COc1ccc(-c2cn3c(n2)sc2cc(C(=O)NCCCN4CCN(C)CC4)ccc23)cc1 | 95% (inactive) |
| O=C(Cc1ccccc1)Nc1c(C(=O)N2CCN(c3ccc(F)cc3)CC2)oc2ccccc12 | 49% (inactive) |
| CCCCNC(=O)C1CCN(c2nc(OC)nc(OC)n2)CC1 | 83% (inactive) |
| COCCNC(=O)CSc1nc(-c2ccc(C)cc2)[nH]c1-c1ccc(OC)cc1 | 84% (inactive) |
| Nc1ncc(S(=O)(=O)Nc2ccc(F)cc2F)cn1 | 84% (inactive) |
| CCOC(=O)c1cnc2c(C)c(Cl)ccc2c1Nc1ccc(N2CCOCC2)cc1 | 43% (inactive) |
| O=C(Nc1ccc(F)c(F)c1)c1nc2ncccn2n1 | 82% (inactive) |
| CCCC(O)=NS(=O)(=O)c1ccc(N=NN(C)C)cc1 | 94% (inactive) |
| COc1ccc(OCC(=O)OC2CCN(C)CC2)cc1 | 112% (inactive) |
| COc1ccc(OCC(O)Cn2c(=N)n(CCN3CCCCC3)c3ccccc32)cc1 (centres undefined) | 46% (inactive) |
| Cc1cccc(-c2nc(CCNC(=O)c3ccc(Br)o3)cs2)c1 | 89% (inactive) |
| O=S(=O)(c1ccccc1)c1nc(-c2ccccc2Cl)oc1N1CCCCCC1 | 27% (active) |
| Cn1cnc(S(=O)(=O)N2CCC(C(=O)N3CCN(c4ccc(Cl)cc4)CC3)CC2)c1 | 37% (active) |
| Cc1oc2ncn(CC(C)C)c(=O)c2c1C(=O)NCCCN1CCCCC1C (centres undefined) | 87% (inactive) |
| Cc1ccc(-c2n[nH]c3c2C(c2cccc(O)c2)N(c2ccc(C(=O)O)cc2)C3=O)cc1 (centres undefined) | 86% (inactive) |
| CC(C)OCCCNc1ncnc2sc3c(c12)CCCC3 | 42% (active) |
| COc1cccc(CNC(=O)CCc2c(C)nc3c4c(C)cc(C)nc4nn3c2C)c1 | 80% (inactive) |
| O=C(/C=C/c1ccco1)Nc1ccc(-c2cc3ccccc3oc2=O)cc1 | 50% (inactive) |
| Cc1ccc(-c2cc(NC(=O)COc3ccc(Cl)c(C)c3)on2)cc1 | 86% (inactive) |
| COCCNC(=O)CCCn1c(SCC(=O)c2ccc(Br)cc2)nc2c(sc3ccccc32)c1=O | 68% (inactive) |
| COc1ccc(CNC(=O)c2ccc3c(c2)nc2n3CCCCC2)cc1 | 89% (inactive) |
| O=C(Nc1cccc(-c2nc3ccccc3o2)c1)C(F)(F)F | 61% (inactive) |
| CCN(CC)C(=O)c1sc2c(c1C)c(=O)n(-c1ccc(C)c(C)c1)c(=O)n2CC(=O)Nc1ccc(OC)cc1OC | 78% (inactive) |

| Compound | survival |
| --- | --- |
| COC(=O)c1c(NC(=O)c2c(OC)cccc2OC)sc2c1CCCC2 | 13% (active) |
| COc1ccc(CNC(=O)c2ccc(Cn3c(=O)c4cccn4c4cccnc43)cc2)cc1OC | 67% (inactive) |
| Cc1ccc(-c2nnn3c2nc(NCC(C)c2ccccc2)c2ccccc23)cc1 (centres undefined) | 91% (inactive) |
| COCCN1Cc2cc3cc4c(cc3nc2SC1=Nc1cccc(OC)c1)OCO4 | 87% (inactive) |
| Cc1cc(C)cc(NC(=O)CCc2c(C)nc3c4cccnc4nn3c2C)c1 | 99% (inactive) |
| Cc1ccc(-n2nnc(-c3nsc(NC(=O)c4ccccc4C)n3)c2C)cc1Cl | 134% (inactive) |
| O=C(NC1CCCC1)c1ccc2c(c1)N(Cc1ccccc1)C(=O)c1ccccc1S2 | 105% (inactive) |
| Cn1c(=O)c2c(nc(N3CCOCC3)n2Cc2ccccc2)n(C)c1=O | 52% (inactive) |
| CC1CCN(C(=O)CSc2c3c(nc4ccc(Cl)cc24)CCCC3)CC1 | 0% (active) |
| Cc1cc2oc(=O)c(CC(=O)O)c(C)c2c2occ(-c3ccccc3)c12 | 53% (inactive) |
| CCc1ccc2oc(-c3ccc(C)c(NC(=O)Cc4ccccc4)c3)nc2c1 | 145% (inactive) |
| CCOc1cccc(NC(=O)c2ccc(F)c(S(=O)(=O)N(CC)c3cccc(C)c3)c2)c1 | 86% (inactive) |
| CCN(c1cccc(C)c1)S(=O)(=O)c1nnc(NC(=O)c2ccccc2Cl)s1 | 17% (active) |
| CCN(CCCNC(=O)CN1N=C(c2ccc(C)cc2)CCC1=O)c1ccccc1 | 0% (active) |
| COc1cccc(/C=N/NC(=O)c2cccc(C)c2)c1O | 2% (active) |
| Cc1ccc(-c2cc(N)n(Cc3cccc(Cl)c3)n2)cc1 | 55% (active) |
| Cc1cccc(C(=O)N2CCc3cc(CNC(=O)CCc4ccccc4)ccc32)c1 | 60% (inactive) |
| COc1cccc(-n2c(=O)c3c(C)c(C(=O)N(C)C)sc3n(Cc3ccc(F)cc3Cl)c2=O)c1 | 92% (inactive) |
| CC(=O)NC1=NN(C(C)=O)C2(S1)C(=O)Nc1ccccc12 (centres undefined) | 90% (inactive) |
| Cc1ccc(CNC(=O)c2sc3nc(C)cc(C)c3c2-n2cccc2)cc1 | 90% (inactive) |
| Cc1ccc(NC(=O)CSc2nc3nccnc3c(=O)n2CCc2c[nH]c3ccccc23)cc1C | 37% (active) |
| CN(C)c1ccc(C(CNS(=O)(=O)c2ccc(F)cc2)N2CCCC2)cc1 (centres undefined) | 106% (inactive) |
| CCCCC(=O)Nc1ccc(C(=O)OCc2cc(=O)n3ccsc3n2)cc1 | 75% (inactive) |
| CCn1cc(C(=O)N2CCN(c3ccccc3F)CC2)c(=O)c2cc(S(=O)(=O)N(C)C)ccc21 | 122% (inactive) |
| N#Cc1nc(-c2ccc(COc3ccccc3)o2)oc1NCc1cccnc1 | 44% (active) |
| O=C(COc1ccc(S(=O)(=O)N2CCCC2)cc1)N1CCCC1 | 91% (inactive) |
| COc1cccc(N2CCN(C(=O)c3cnc4c(-c5ccccc5)c(C)nn4c3C)CC2)c1 | 87% (inactive) |
